Rows were chosen to be rich in hits. Some 11% of all compounds tested hit in one or more screens of this group.
ALDH1A1 inh = qHTS Assay for Inhibitors of Aldehyde Dehydrogenase 1 (ALDH1A1); Aldehyde dehydrogenase 1A1 (Homo sapiens), P00352; Purified ALDH1A1, NADH fluorescence, propionaldehyde substrate; Potency, µM (highest dose often 75.3 µM), for inactives: at the top dose activity, negative = inhibition, usual class: inhibitors; 220,000 tested, 7.3% active; AID 1030, 2008;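 also: potency is read from the fitted curve at half-maximal effect; plate controls were no enzyme wells and a reference inhibitor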
Target sequence (P00352 whole entry, looked up): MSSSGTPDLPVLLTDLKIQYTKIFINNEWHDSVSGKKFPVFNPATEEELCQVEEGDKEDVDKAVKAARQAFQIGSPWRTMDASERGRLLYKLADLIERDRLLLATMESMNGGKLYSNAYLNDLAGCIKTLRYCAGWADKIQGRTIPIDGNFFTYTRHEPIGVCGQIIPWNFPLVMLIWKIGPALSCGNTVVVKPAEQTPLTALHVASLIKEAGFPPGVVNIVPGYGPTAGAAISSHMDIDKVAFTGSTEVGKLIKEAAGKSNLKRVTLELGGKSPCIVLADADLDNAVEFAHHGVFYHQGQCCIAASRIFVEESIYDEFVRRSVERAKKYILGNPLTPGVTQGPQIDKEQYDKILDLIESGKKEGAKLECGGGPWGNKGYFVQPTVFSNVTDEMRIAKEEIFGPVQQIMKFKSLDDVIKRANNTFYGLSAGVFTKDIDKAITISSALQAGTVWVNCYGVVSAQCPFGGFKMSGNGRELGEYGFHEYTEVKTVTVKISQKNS
PNC inhibitor = High Content Assay for Compounds that inhibit the Assembly of the Perinucleolar Compartment; PC3M PTB-GFP, PNC prevalence imaging, 16 h; active compounds read low; activity change (PNC), negative = inhibition, % at 10 µM; 140,000 tested, 3.1% active; AID 2417, 2010;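 active = readout at or below -70, meaning at least 70% loss of cells showing the perinucleolar compartment, a nuclear body marking cancer cells; inconclusive = readout between -30 and a set limit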;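 also: plate controls were DMSO wells for no effect and camptothecin positive control wells for full effect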
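PC3M cells stably expressing PTB-GFP, 750–1000 cells/well, treated 16 h at 37 °C with compound (23 nl of library stock), in duplicate. After paraformaldehyde fixation and Hoechst stain, imaged at 20x; PNC prevalence scored by image analysis.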
HPGD block = qHTS Assay for Inhibitors of HPGD (15-Hydroxyprostaglandin Dehydrogenase); 15-hydroxyprostaglandin dehydrogenase [NAD(+)] (Homo sapiens), P15428; purified HPGD, NADH fluorescence kinetic, PGE2 substrate; Potency, µM, inactives show at the top dose activity change, negative = inhibition, hits mostly inhibitors; 150,000 tested, 4.3% active; also: potency is read from the fitted curve at half-maximal effect
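20 nM HPGD preincubated 15 min at room temperature with compound in 50 mM Tris-HCl pH 8, 0.01% Tween 20. Started with 1 mM NAD+ and 30 uM prostaglandin E2; NADH fluorescence (360/450 nm) read 5 times over 30-s intervals, last minus first.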
NPSR antagonist = qHTS Assay for Antagonists of the Neuropeptide S Receptor: cAMP Signal Transduction; 220,000 tested, 1% active; CHO-NPSR cells, cAMP TR-FRET, antagonist mode; Potency, µM (top dose mostly 38.3 µM), without a hit: at the highest dose activity change, negative = inhibition, hits mostly inhibitors; active = well fitted curve in the direction sought with a large enough effect; inconclusive = small, poorly fitted or top-dose-only effect, or another doubt; inactive = no such curve, though single readings can be large; an effect the other way counts as inactive or inconclusive; also: potency is read from the fitted curve at half-maximal effect; nearly all actives have a fitted effect of over 50% in size
IMPase Li cell = qHTS Assay for Identifying the Cell-Membrane Permeable IMPase Inhibitors: Potentiation with Lithium. CHO-M1 cells, IP1 TR-FRET (IP-One), carbachol + lithium. 210,000 tested, 0.35% active. Potency, µM (highest dose often 59.4 µM), inactives show at the highest dose activity, negative = IMPase inhibition, hits mostly inhibitors; active = well fitted curve in the direction sought with a large enough effect; inconclusive = small, poorly fitted or top-dose-only effect, or another doubt; inactive = no such curve, though single readings can be large; an effect the other way counts as inactive or inconclusive;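 also: IP1 builds up when IMPase is blocked and the TR-FRET signal falls; potency is read from the fitted curve at half-maximal effect; plate controls were basal vehicle for no effect and high inhibitor control for full effect; nearly all actives have a fitted effect of over 50% in size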
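CHO cells stably expressing M1 receptor (2000/well) were cultured 16–30 h, then exposed to compounds with a small lithium addition for 30 min at 37C. IP1 was measured by TR-FRET competition; AC50 from Hill fits.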
IMPase inh = qHTS Assay for Identifying the Cell-Membrane Permeable IMPase Inhibitors; CHO-M1 cells, IP1 accumulation, HTRF TR-FRET ratio; AID 901, 2007; inhibition (IP1 accumulation), % at 46.1 µM; Inositol monophosphatase 1 (Rattus norvegicus), P97697; 120,000 tested, under 10 active; active = well fitted curve in the direction sought with a large enough effect in the signal ratio, not every such curve was filed as active; inconclusive = small, poorly fitted or top-dose-only effect, or a change in a side signal; inactive = no such curve, though single readings can be large or run the other way; the % refers to the signal ratio;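 also: cells stimulated with carbachol in lithium chloride buffer; plate controls were DMSO basal wells for no effect and reference inhibitor wells for full effect; higher means more IMPase inhibition seen as more IP1 and lower FRET ratio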
Target sequence (P97697 whole entry, looked up): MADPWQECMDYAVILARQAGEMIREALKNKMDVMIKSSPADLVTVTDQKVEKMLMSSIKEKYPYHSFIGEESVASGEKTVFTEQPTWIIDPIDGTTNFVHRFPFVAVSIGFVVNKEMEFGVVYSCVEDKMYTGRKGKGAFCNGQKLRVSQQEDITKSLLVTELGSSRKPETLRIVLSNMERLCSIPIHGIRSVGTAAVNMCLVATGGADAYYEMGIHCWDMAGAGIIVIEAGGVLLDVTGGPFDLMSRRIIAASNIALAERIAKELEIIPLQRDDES
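CHO-M1, 2000 cells/well, cultured 16–30 h; cpd up to 46 uM; carbachol (50 uM solution, stimulation buffer w/ 50 mM LiCl, pH 7.4), 30 min 37C; IP-One TR-FRET, 10 min RT; Ex 320/Em 665, 620; Hill-fit AC50.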
Active calls of the source: *; ? = inconclusive; · = no result shown; [ ] = remark or other dose. Unless noted, calls follow the shape of the dose curve; as a rule, active = well fitted inhibition curve with a large enough effect (not every such curve was filed as active); inconclusive = small, poorly fitted or top-dose-only effect, or another doubt; inactive = no such curve, though single readings can be large or run the other way. Unless noted, % is scaled to controls: 0 for no effect and ±100 for the full control effect.

SMILES	ALDH1A1 inh	PNC inhibitor	HPGD block	NPSR antagonist	IMPase Li cell	IMPase inh
COc1ccc(OCC(=O)NC(=S)N2CCCc3ccccc32)cc1	8.9µM*	?	-16%	-11%[46.1 µM]	9%[38.3 µM]	4
CCOC(=O)CSc1ccc(S(=O)(=O)N(CC)CC)cc1[N+](=O)[O-]	-15%	·	·	-16%	1%	·
CCn1nc(C)c(NC(=O)CSc2nnc(-c3ccco3)n2C)c1C	0%	-3	-1%	0%[46.1 µM]	27%[38.3 µM]	-10
CSc1nsc(/C=C/Nc2ccc(C)c(C)c2)c1C#N	14µM*	·	·	-38%	6%	·
O=C1CC(N2CCOCC2)C(=O)N1c1ccc(Cl)cc1 (stereo not given)	·	·	·	5%	·	·
Cc1nc(Cl)c2c(n1)N(CC(N)=O)C(=O)CO2	7%	-109*	-6%	8%	2%	·
COCCNC(=O)c1ccc2c(=O)n(CCCN3CCCC3=O)c(=S)[nH]c2c1	?	·	·	9%	-6%	·
COc1cccc2cc(/C(C)=N/Nc3nc(-c4cc(C)ccc4C)cs3)c(=O)oc12	?	8	32µM*	-7%[46.1 µM]	49%[38.3 µM]	-10[1.84 µM]
Cc1nnc(NC(=O)CCCCCN2C(=O)C3C4C=CC(C4)C3C2=O)s1 (stereo not given)	?	23	6%	-14%[46.1 µM]	26%[38.3 µM]	?
CCOc1ccc(C(=O)NCc2ccco2)cc1	?	10	28µM*	-5%[46.1 µM]	2%[38.3 µM]	4
COCC(=O)Nc1nnc(-c2ccc(C(C)(C)C)cc2)s1	-12%	·	·	-8%	-7%	·
Cc1cccc(NC(=O)C(c2ccccc2Cl)N2CCOCC2)c1 (stereo not given)	25µM*	·	·	3%	0%	·
COc1ccc(N2CCN(c3ccc(C(N)=O)cc3[N+](=O)[O-])CC2)cc1	-4%	·	·	2%	3%	·
COCCN1C(=O)c2ccccc2C(C(=O)N2CCN(c3ccccn3)CC2)C1c1ccc(F)cc1 (stereo not given)	0%	-100*	-23%	0%[46.1 µM]	5%	6
COC(=O)c1ccc(Oc2c(C)oc3c(CN4CCN(C)CC4)c(O)ccc3c2=O)cc1	?	-26	?	0%[46.1 µM]	13µM*	-3
Cc1ccccc1Cn1cnc2c(cnn2C(C)(C)C)c1=O	16%	8	-28%	-7%[46.1 µM]	-1%[38.3 µM]	3
CCCN(C(=O)CCl)C1=CCCCC1	0.71µM*	·	·	3%	11%	·
Cc1ccc(C(=O)NC(=S)NNC(=O)COc2ccccc2C)cc1	11µM*	·	·	8%	1%	·
CCCC(=O)Nc1cccc(NC(=O)c2ccccc2Br)c1	-4%	-11	-9%	-3%[46.1 µM]	12%	0
CCOC(=O)c1ccc(NC(=S)NC(=O)COc2ccccc2)cc1	22µM*	33	?	-11%	1%	·
COc1ccccc1OCCC(=O)OCC(=O)Nc1cc(S(=O)(=O)N(C)C)ccc1Cl	3.2µM*	·	·	-12%	1%	·
Cc1ccc2nc(-c3ccc(NC(=O)COc4ccc(Br)cc4Br)cc3)sc2c1	·	·	·	·	·	1
O=C(CSc1ccc(-c2ccccc2)nn1)Nc1ccc2c(c1)OCCO2	-12%	-113*	-5%	-6%	-2%	·
Cc1c(NC(=O)/C(C#N)=C/c2c(N3CCCCC3)nc3ccccn3c2=O)c(=O)n(-c2ccccc2)n1C	·	·	·	-9%[7.67 µM]	·	·
O=C(COc1ccccc1)N(Cc1ccco1)C1CCS(=O)(=O)C1 (stereo not given)	22µM*	-4	-11%	13%[46.1 µM]	-26%[38.3 µM]	11
SMILES	ALDH1A1 inh	PNC inhibitor	HPGD block	NPSR antagonist	IMPase Li cell	IMPase inh
Cc1cc(C)nc(N2CCC(C(=O)Nc3ccc4c(c3)OCO4)CC2)n1	-4%	0	-12%	2%[46.1 µM]	5%[38.3 µM]	-8
CC(C)(C)c1ccc(S(=O)(=O)N2CCC(CO)(CC3CCCCO3)CC2)cc1 (stereo not given)	0.32µM*	·	·	32%	35%	·
O=C(N=NC(=O)c1ccc2c(O)n(C3CCCCC3)c(O)c2c1)c1cccnc1	2.2µM*	56	-17%	-6%[46.1 µM]	-8%[38.3 µM]	5
Cc1nn(-c2ccccc2)c(Cl)c1C(=O)NC1CCCCC1	-8%	·	·	30%	11%	·
Cc1noc(NS(=O)(=O)c2ccc(N)cc2)c1C	7%	?	-2%	9%	11%	?
Cc1sc(NC(=O)C2CCCO2)c(C#N)c1C (stereo not given)	25µM*	-92*	-27%	-17%[46.1 µM]	27%[38.3 µM]	0
O=C(COc1cccnc1[N+](=O)[O-])Nc1ccc(N2CCOCC2)cc1	?	·	·	-2%	3%	·
O=c1c2ccc([N+](=O)[O-])c3cccc(c32)c2nc3ccccc3n12	10%	14	5%	-7%[46.1 µM]	-8%[38.3 µM]	-17
Oc1ccc2ccccc2c1CN1CCCC1	?	·	·	8%	1%	·
COc1cccc(/C=N/Nc2ncnc3scc(-c4ccccc4)c23)c1O	4%	-101*	20µM*	-31%	6%	·
CCOC(=O)N1C(=O)c2cc(OC)ccc2S1(=O)=O	-11%	34	-8%	9%[46.1 µM]	5%[38.3 µM]	10
CCCN1C(=O)C(O)(C2CC(=O)CC(C)(C)O2)c2ccccc21 (stereo not given)	0.79µM*	29	-1%	-8%[46.1 µM]	-1%[38.3 µM]	1
O=C1c2ccccc2C(Nc2ccc3c(c2)OCO3)N1Cc1ccc2c(c1)OCO2 (stereo not given)	?	20	?	-18%	16%	10
CCOC(=O)c1c(-c2ccc(Cl)cc2)cn2ccccc12	?	56	?	1%[46.1 µM]	28µM*	2
CCc1ccc2nc(-c3cccc(C)c3)nc(SCC(=O)NCC3CCCO3)c2c1 (stereo not given)	8%	40	-10%	4%[46.1 µM]	?	-5
COc1cccc(C(=O)Nc2cccc(C(C)=O)c2)c1	?	18	-16%	2%	-14%	·
CSc1nc2ccc(NS(=O)(=O)c3ccc(Cl)s3)cc2s1	40µM*	-7	25µM*	11%[46.1 µM]	-11%[38.3 µM]	0
CC(C)(C)c1ccc(S(=O)(=O)N2CCC(O)(c3ccc(Cl)cc3)CC2)cc1	·	·	·	50%	·	·
COc1ccc2nc(SCC(=O)Nc3ccc(S(=O)(=O)Nc4nccc(C)n4)cc3)[nH]c2c1	?	28	28µM*	-4%[46.1 µM]	-8%[38.3 µM]	2
Cc1ccnc(SCC(=O)N2CCc3ccccc3C2)n1	18µM*	·	·	-4%	2%	·
CCC(=O)Nc1ccc2c(c1)OCCO2	5%	-22	-8%	-2%[46.1 µM]	-13%[38.3 µM]	0

Screening results: PubChem BioAssay, National Center for Advancing Translational Sciences (NCATS)
